Assay outcomes from PubChem.
FEN1 inhibitor: inhibitors of human flap endonuclease 1; Potency, µM (highest dose often 114 µM), most hits filed as inhibitors; Recombinant FEN1 flap cleavage, fluorescence, 15 min; 390,000 compounds, 0.35% hits; AID 588795; P39748; note: nearly all actives have a fitted effect of over 65% in size
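In this screen, 50 nM flap DNA substrate was added to 10 nM FEN1 pretreated with compound for 15 min at room temperature; cleavage was followed with reads at 0 and 15 min, and Hill fitting gave concentration–response parameters.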
POLK inh: blocks human DNA polymerase kappa activity | AID 588579 | 400,000 compounds, 0.53% hits | purified Pol kappa, fluorescent DNA synthesis assay, 10 min | Potency, µM (top dose mostly 107 µM), hits mostly inhibitors | Q9UBT6
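10 nM Pol kappa preincubated 15 min at room temperature with compounds, then reaction started with substrate at 50 nM final. Fluorescence read kinetically at 0 and 10 min; buffer-only wells served as negative control.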
Pol eta inh: blocks human DNA polymerase eta activity. Q9Y253. recombinant Pol eta, fluorescent DNA replication assay. Potency, µM (doses to about 114 µM), actives largely listed as inhibitors. 390,000 compounds, 1.2% hits
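Pol eta at 10 nM preincubated with compounds 15 min at room temperature; reaction started with fluorescent substrate (50 nM final) and read kinetically at 0 and 10 min.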
PI5P4Ka inh: inhibitors of human PI5P4K alpha; P48426; PI5P4Kalpha enzyme, ADP-Glo luminescence, 60 min; active compounds read low; max response, %; 330,000 compounds, 1.2% hits; AID 652105; active = max response of -50% or lower; inconclusive = between -30% and -50%; inactive = -30% or higher; note: value at the top dose of about 77 µM
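Enzyme plus substrate dispensed, test compounds pinned in, then ATP (5 microM final) added. After 60 min at RT, ADP-Glo reagent 1 for 45 min and reagent 2 for 30 min preceded luminescence imaging.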
Pol iota inh: inhibitors of human DNA polymerase iota; Pol iota fluorescent replication assay, 10 min; Potency, µM (series often up to 115 µM), usual class: inhibitors; 390,000 compounds, 1% hits; Q9UNA4; AID 588590
Target sequence (Q9UNA4 whole entry, looked up): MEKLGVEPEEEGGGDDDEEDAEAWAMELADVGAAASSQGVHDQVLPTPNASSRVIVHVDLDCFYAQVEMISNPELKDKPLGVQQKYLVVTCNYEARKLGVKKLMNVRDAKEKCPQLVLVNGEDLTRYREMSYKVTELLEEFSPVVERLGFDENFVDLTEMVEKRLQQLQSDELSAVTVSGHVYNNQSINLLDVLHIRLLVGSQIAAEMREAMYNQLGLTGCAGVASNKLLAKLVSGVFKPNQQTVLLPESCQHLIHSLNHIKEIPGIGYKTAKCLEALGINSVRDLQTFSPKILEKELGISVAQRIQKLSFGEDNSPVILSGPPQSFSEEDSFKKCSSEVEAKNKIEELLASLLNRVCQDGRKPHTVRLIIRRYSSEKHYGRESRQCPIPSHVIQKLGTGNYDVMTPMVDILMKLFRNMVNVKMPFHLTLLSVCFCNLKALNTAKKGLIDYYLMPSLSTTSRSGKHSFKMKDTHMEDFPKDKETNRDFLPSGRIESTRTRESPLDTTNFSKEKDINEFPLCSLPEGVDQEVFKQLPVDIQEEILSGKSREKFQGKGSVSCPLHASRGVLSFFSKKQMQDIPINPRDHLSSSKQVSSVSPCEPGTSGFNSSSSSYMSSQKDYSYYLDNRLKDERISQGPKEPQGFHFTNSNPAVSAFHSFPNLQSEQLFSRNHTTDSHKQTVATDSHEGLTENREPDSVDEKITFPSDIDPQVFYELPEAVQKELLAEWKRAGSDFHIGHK
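Fluorescent replication assay read twice, at 0 min and 10 min after adding 50 nM (final) substrate. Enzyme (10 nM) and compounds were first incubated 15 min at room temperature; enzyme-free buffer wells were negative controls.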
Pol beta inh: DNA polymerase beta (human) inhibition; P06746; 340,000 compounds, 1.3% hits; Potency, µM (series often up to 114 µM), actives largely listed as inhibitors; Pol beta primer extension/strand displacement, fluorescence kinetic
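Enzyme-only controls used 10 nM Pol beta; buffer lacking enzyme served as negative control. Compound preincubated 15 min, then 50 nM substrate added; 0 and 10 min reads at room temperature.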
Numbers stand for hits; [ ] = another dose, or the depositor's remark. Most compounds without a hit are left out; they make up all but 2.8% or so of the library. Unless noted, calls come from the whole dose curve; as a rule, active = well fitted curve in the direction sought with a large enough effect; inconclusive = small, poorly fitted or top-dose-only effect, or another doubt; inactive = no such curve, though single readings can be large; an effect the other way counts as inactive or inconclusive.

Screening O=C(Cn1sc2ccccc2c1=O)Nc1ccccc1 returned Pol eta inh inactive and PI5P4Ka inh -81.7.
Screening OC[C@@H]1CN(Cc2cccs2)C[C@H](n2cnc3c(NCc4ccco4)ncnc32)O1 returned PI5P4Ka inh inactive.
O=C(/C=C/c1ccc(Br)o1)Nc1nnc(C2CC2)s1 was read as Pol beta inh 25µM.
Screening CCc1ccc(CNC(=O)c2cccc(-n3cnc4cccnc43)c2C)cc1 returned FEN1 inhibitor inactive, POLK inh inactive, Pol eta inh inactive, Pol iota inh inactive and Pol beta inh inactive.
C[n+]1c(/C=C/c2ccnc3ccccc23)cc(/C=C/c2ccnc3ccccc23)c2ccccc21 was read as FEN1 inhibitor 10µM, POLK inh inactive and Pol iota inh inconclusive.
For OC[C@@H]1CN(CCN2CCOCC2)C[C@H](n2cnc3c(NC4CCCC4)ncnc32)O1 the results were PI5P4Ka inh inactive.
`O=C1C=CC(=Nc2ccc3c(c2)C(=O)c2ccccc2-3)O1` gave FEN1 inhibitor inactive, POLK inh inactive, Pol eta inh inconclusive, PI5P4Ka inh -57.8 and Pol iota inh inactive.
For O=C1Cc2cc(S(=O)(=O)N3CCNCC3)ccc2N1 the results were FEN1 inhibitor inactive, POLK inh inactive, Pol eta inh inconclusive, PI5P4Ka inh inactive and Pol iota inh 32µM.
Screening CCC(C)Oc1ccc(/C=C/c2[nH]c(=O)[nH]c(=O)c2[N+](=O)[O-])cc1OC (stereo unspecified) returned FEN1 inhibitor inactive, POLK inh inactive, Pol eta inh inactive, PI5P4Ka inh -58, Pol iota inh inconclusive and Pol beta inh inactive.
CC(C)Cc1nnc(NC(=O)c2cc3c(s2)CCC3)s1 was read as FEN1 inhibitor inactive, POLK inh inconclusive, Pol eta inh inactive, PI5P4Ka inh inactive, Pol iota inh 28µM and Pol beta inh inactive.
Screening COc1cccc(C(=O)Nc2sc3c(c2C#N)CCN(C(C)=O)C3)c1 returned FEN1 inhibitor inactive, POLK inh inactive, Pol eta inh inactive, PI5P4Ka inh inactive, Pol iota inh inactive and Pol beta inh inactive.
CN(CC(=O)Nc1ccc(F)c(Cl)c1)S(=O)(=O)c1ccc2c(c1)n(C)c(=O)c(=O)n2C was read as FEN1 inhibitor inconclusive, POLK inh inactive, Pol eta inh inactive, PI5P4Ka inh inactive, Pol iota inh inactive and Pol beta inh inactive.
`COc1ccc2c(c1)CCC1[C@@H]2CCC2(C)[C@@H](NCCCCCCN3C(=O)C=CC3=O)CC[C@@H]12` (stereo partly specified) gave POLK inh inactive[19.4 µM].
COc1ccc(CNC(=O)CSc2ccsc2[N+](=O)[O-])cc1 was read as FEN1 inhibitor inactive, POLK inh inconclusive, Pol eta inh 50µM, PI5P4Ka inh -50, Pol iota inh inconclusive and Pol beta inh inactive.
For Cc1ccc(NC(=O)COCC(=O)Nc2ccc(C)cc2)cc1 the results were FEN1 inhibitor inactive, POLK inh inactive, Pol eta inh inactive, PI5P4Ka inh inactive, Pol iota inh inactive and Pol beta inh inactive.
For CC(OC(=O)c1cccc(-n2cnnn2)c1)c1nc2ccccc2c(=O)[nH]1 (stereo unspecified) the results were FEN1 inhibitor inactive, POLK inh inactive, Pol eta inh inactive, PI5P4Ka inh inactive and Pol iota inh inactive.
For CCOc1cc(C=O)cc(N=Nc2cccc([N+](=O)[O-])c2)c1O the results were FEN1 inhibitor inactive, POLK inh inactive, Pol eta inh inactive, PI5P4Ka inh inactive, Pol iota inh inactive and Pol beta inh inactive.
For COc1cc(CCC(=O)OCC(=O)Nc2ncc(Cl)cc2Cl)cc(OC)c1OC the results were FEN1 inhibitor inactive, POLK inh inactive, Pol eta inh 11µM, PI5P4Ka inh inconclusive, Pol iota inh inconclusive and Pol beta inh 79µM.
CN1CCN(C2=CC3=CC(=C(C#N)C#N)CCC3CC2)CC1 (stereo unspecified) was read as FEN1 inhibitor inactive, POLK inh inactive, Pol eta inh inactive, PI5P4Ka inh inactive, Pol iota inh 89µM and Pol beta inh inactive.
For Cc1cccc(Nc2nc(NCCCN3CCOCC3)nc(N)c2[N+](=O)[O-])c1 the results were FEN1 inhibitor inconclusive, POLK inh inactive, Pol eta inh inactive, PI5P4Ka inh inactive, Pol iota inh inactive and Pol beta inh inactive.
For C[C@H](CO)N1C[C@H](C)[C@@H](CN(C)C(=O)Nc2ccccc2)Oc2ccc(NC(=O)CCC(F)(F)F)cc2C1=O the results were FEN1 inhibitor inactive, POLK inh inactive, Pol eta inh inactive, PI5P4Ka inh inactive and Pol iota inh inactive.
COc1cc2oc(-c3ccccc3)cc(=O)c2cc1OC was read as POLK inh inactive[19.4 µM].
For CCOC(=O)CC(NC(=O)c1cc2cccc(OC)c2oc1=O)c1ccc(OC)cc1 (stereo unspecified) the results were FEN1 inhibitor inactive, POLK inh inactive, Pol eta inh inactive, PI5P4Ka inh inactive, Pol iota inh inactive and Pol beta inh inactive.
Screening Cc1c(CCC(=O)O)c(=O)oc2cc(OCc3cccc(F)c3)ccc12 returned FEN1 inhibitor inactive, POLK inh inactive, Pol eta inh inactive, PI5P4Ka inh inactive, Pol iota inh inactive and Pol beta inh inactive.
Screening COc1ccccc1/C=C1\SC(=S)N(C(C(=O)O)c2ccccc2)C1=O (stereo unspecified) returned FEN1 inhibitor inactive, POLK inh inactive, Pol eta inh inactive, PI5P4Ka inh inactive, Pol iota inh inactive and Pol beta inh inactive.
For CCC(CC)C(=O)c1c[nH]c(C(=O)N2CCN(c3ccccc3)CC2)c1 the results were FEN1 inhibitor inactive, POLK inh inactive, Pol eta inh inactive, PI5P4Ka inh inactive, Pol iota inh inactive and Pol beta inh inactive.
For CCOc1ccccc1CNC(=O)Cn1ccc2cc(S(=O)(=O)N3CCCC3)ccc21 the results were FEN1 inhibitor inactive, POLK inh inactive, Pol eta inh inactive, PI5P4Ka inh inactive, Pol iota inh inactive and Pol beta inh inactive.
O=c1[nH]c2ccc(NCc3ccccc3OCc3ccc(Cl)cc3)cc2[nH]1 was read as FEN1 inhibitor inactive, POLK inh inactive, Pol eta inh inactive, PI5P4Ka inh inactive, Pol iota inh inactive and Pol beta inh inactive.
Screening COc1ccc(-n2nc3c(N4CCCC(C(=O)NCc5ccccc5C)C4)nnc(C)c3c2C)cc1 (stereo unspecified) returned FEN1 inhibitor inactive, POLK inh inactive, Pol eta inh inactive, Pol iota inh inconclusive and Pol beta inh inconclusive.
COC(=O)c1ccn(CC(=O)NC2CCCCC2)n1 was read as FEN1 inhibitor inactive, POLK inh inactive, Pol eta inh inconclusive, PI5P4Ka inh inactive, Pol iota inh inactive and Pol beta inh 39.8µM.
